Experimental data reported in PubChem BioAssay (NCI).
Values joined by “and” are separate entries in the source; they are usually repeats but may differ in a detail not shown here. Equal values may be shown once. Compounds without any hit were thinned out: in the full panel of roughly 83,000, 20% have a hit.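 Assay: single dose, 48 h. Readout: percent growth (0 = no net growth; negative = cell death). Active: <10.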 Active and inactive are the calls of the source.

These compounds were tested on SK-MEL-28 melanoma (assay: NCI-60 one-dose screen, 48 h (100 = growth as untreated, 0 = no growth, -100 = all killed)). Conditions: 10 µM.

Row | SMILES | growth
1 | COc1ccccc1[As]=[As]c1ccccc1OC (stereo not given) | -83% (active)
2 | O=S(=O)(F)c1ccc(Cl)cc1 | 119% (inactive)
3 | [Cl][Hg][c]1ccc2ccccc2c1 | -89% (active)
4 | COc1cc(/C=C(/C)[N+](=O)[O-])ccc1O | 33.1% (inactive) and -9.24% (active)
5 | O=[N+]([O-])c1cc[n+]([O-])c2ccccc12 | -86.9% (active)
6 | [O-][n+]1ccccc1S | 34.1% (inactive)
7 | NNc1ccccc1 | 107% (inactive)
8 | O=C1CCC(=O)N1SC(Cl)(Cl)Cl | 107% (inactive)
9 | Cc1cc([N+](=O)[O-])c2ccccc2[n+]1[O-] | 41.8% (inactive) and 15.2% (inactive)
10 | CC/C(=C/c1ccc(OC)cc1)[N+](=O)[O-] | -52.4% (active)
11 | COc1cc(/C=C\[N+](=O)[O-])ccc1O | 55.8% (inactive) and 97.3% (inactive)
12 | Oc1c(I)cc(I)cc1I | 101% (inactive)
13 | COC1CC2C=C(C)/C=C/C=C/C(=O)NC(c3ccccc3)C/C=C/CCC(O)CC(=O)C2=C1O (stereo not given) | -80.9% (active)
14 | Cn1c(O)c(N=O)c(=O)n(C)c1=O | 113% (inactive) and 107% (inactive)
15 | C#CC1(O)CCC(C(C)(C)C)CC1 (stereo not given) | 120% (inactive)
16 | O=[N+]([O-])/C=C/c1ccc(Cl)cc1[N+](=O)[O-] | 85% (inactive)
17 | COC12c3c(C)cc(O)c4c(=O)occ(c34)C(=O)C1C13COC(=O)c4c(O)cc(C)c(c41)C(=O)C2C3OC(C)=O (stereo not given) | 91.6% (inactive)
18 | [Cl][Sn]([c]1ccccc1)([c]1ccccc1)[c]1ccccc1 | -85% (active)
19 | C=NCC#N | 123% (inactive) and 108% (inactive)
20 | CC(=O)[O][Hg][c]1c(C)c(C)cc(C)c1C | -37.9% (active)
21 | [Cl][Hg][c]1ccc(Cl)s1 | -85.4% (active)
22 | COc1ccc(/C=C(\C)[N+](=O)[O-])cc1OC | -67.2% (active)

Each compound was assayed on SK-MEL-2 melanoma in the same assay as above. Conditions: 10 µM.

Row | SMILES | growth
23 | COc1ccccc1[As]=[As]c1ccccc1OC (stereo not given) | -86.9% (active)
24 | O=S(=O)(F)c1ccc(Cl)cc1 | 124% (inactive)
25 | C/C1=C\[C@H](C)C[C@H](C)OC(=O)C[C@H](c2ccc(O)cc2)NC(=O)[C@@H](Cc2c(Br)[nH]c3ccccc23)N(C)C(=O)[C@H](C)NC(=O)[C@@H](C)C1 | -67.3% (active)
26 | CC1CCC2(OC1)OC1C(O)C3C4CCC5CC(OC6OC(CO)C(OC7OC(CO)C(O)C(OC8OCC(O)C(O)C8O)C7OC7OC(CO)C(O)C(OC8OC(CO)C(O)C(O)C8O)C7O)C(O)C6O)C(O)CC5(C)C4CCC3(C)C1C2C (stereo not given) | 8.3% (active)
27 | [Cl][Hg][c]1ccc2ccccc2c1 | -90.7% (active)
28 | COc1cc(/C=C(/C)[N+](=O)[O-])ccc1O | 19.6% (inactive) and 72.1% (inactive)
29 | O=[N+]([O-])c1cc[n+]([O-])c2ccccc12 | -56.2% (active)
30 | [O-][n+]1ccccc1S | 41.2% (inactive)
31 | O=C1CCC(=O)N1SC(Cl)(Cl)Cl | 97% (inactive)
32 | Cc1cc([N+](=O)[O-])c2ccccc2[n+]1[O-] | -57.5% (active) and -79.5% (active)
33 | CC/C(=C/c1ccc(OC)cc1)[N+](=O)[O-] | 27% (inactive)
34 | COc1cc(/C=C\[N+](=O)[O-])ccc1O | 87.7% (inactive) and 93.5% (inactive)
35 | Oc1c(I)cc(I)cc1I | 101% (inactive)
36 | COC(=O)C1C(O)C(C)C(O)C(C)/C=C\C=C(C)C(=O)Nc2c(C)c(OC(C)=O)c3c(c2O)C(=O)C(C)=C2OCOC(=C23)C(C)=CC(C)(O)C(O)C(C)C1O (stereo not given) | 96.2% (inactive)
37 | COC1CC2C=C(C)/C=C/C=C/C(=O)NC(c3ccccc3)C/C=C/CCC(O)CC(=O)C2=C1O (stereo not given) | -89.8% (active)
38 | C=C1C(=O)O[C@@H]2C[C@@H](C)[C@@H]3C=CC(=O)[C@@]3(C)[C@@H](O)[C@H]12 | -24.4% (active)
39 | CC12OOC(c3ccccc31)c1c2ccc2ccccc12 (stereo not given) | 71.7% (inactive)
40 | Cn1c(O)c(N=O)c(=O)n(C)c1=O | 108% (inactive) and 109% (inactive)
41 | CC(C)C1(NC(=O)C2CC3c4cccc5[nH]cc(c45)CC3N(C)C2)OC2(O)C3CCCN3C(=O)C(Cc3ccccc3)N2C1=O (stereo not given) | 107% (inactive)
42 | C#CC1(O)CCC(C(C)(C)C)CC1 (stereo not given) | 112% (inactive)
43 | O=[N+]([O-])/C=C/c1ccc(Cl)cc1[N+](=O)[O-] | 102% (inactive)
44 | COC(C(=O)C(O)C(C)O)C1Cc2cc3cc(OC4CC(OC(C)=O)C(OC5CC(O)C(OC)C(C)O5)C(C)O4)cc(O)c3c(O)c2C(=O)C1OC1CC(OC2CC(OC3CC(C)(O)C(OC(=O)C(C)C)C(C)O3)C(O)C(C)O2)C(O)C(C)O1 (stereo not given) | -60.7% (active)
45 | COC12c3c(C)cc(O)c4c(=O)occ(c34)C(=O)C1C13COC(=O)c4c(O)cc(C)c(c41)C(=O)C2C3OC(C)=O (stereo not given) | 81.5% (inactive)
46 | [Cl][Sn]([c]1ccccc1)([c]1ccccc1)[c]1ccccc1 | -62.9% (active)
47 | C=NCC#N | 96.9% (inactive) and 82.2% (inactive)
48 | CC(=O)[O][Hg][c]1c(C)c(C)cc(C)c1C | -48.3% (active)
49 | [Cl][Hg][c]1ccc(Cl)s1 | 64.3% (inactive)
50 | COc1ccc(/C=C(\C)[N+](=O)[O-])cc1OC | 21.4% (inactive)
